The entries come from a sample that favours hits as a whole.
TDP1 block: blocks human tyrosyl-DNA phosphodiesterase 1 | Q9NUW8 | recombinant TDP1, AlphaScreen DNA substrate cleavage | Potency, µM (doses to about 130 µM), for inactives: top-dose activity change, negative = inhibition, usual class: inhibitors | 350,000 tested, 0.28% active | AID 485290; note: nearly all actives have a fitted effect of over 40% in size
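Signal: AlphaScreen proximity between streptavidin donor and anti-FITC acceptor beads on intact substrate. Reaction: Tdp1 1 nM, substrate 15 nM final, 5 min RT after 15 min compound preincubation.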
L3MBTL1 block: inhibitors of human L3MBTL1. Q9Y468. AlphaScreen L3MBTL1–H3K9me1 peptide binding. Potency, µM (top dose mostly 57.1 µM), without a hit: at the highest dose activity, negative = inhibition, usual class: inhibitors. 230,000 tested, 0.66% active. AID 485360; note: nearly all actives have a fitted effect of over 60% in size
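Displacement of a biotinylated histone H3(1-15) peptide monomethylated at Lys9 (75 nM) from L3MBTL1 (50 nM) was measured by AlphaScreen after a 30 min room-temperature compound incubation; cefsulodin titration served as intraplate control.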
KDM4E inh: inhibitors of human JMJD2E histone demethylase | B2RXH2 | JMJD2E catalytic domain, FDH-coupled NADH fluorescence (FDH is formaldehyde dehydrogenase) | Potency, µM (doses to about 57.1 µM), for inactives: at the top dose activity change, negative = inhibition, most hits filed as inhibitors | 230,000 tested, 1.6% active | AID 2147; active = well fitted inhibition curve with a large enough effect, not every such curve was filed as active; inconclusive = small, poorly fitted or top-dose-only effect, or another doubt; inactive = no such curve, though single readings can be large or run the other way;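 note: 0% = wells with enzyme and -100% = buffer wells without enzyme; nearly all actives have a fitted effect of over 50% in size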
Target sequence (B2RXH2 1-337 limits assumed): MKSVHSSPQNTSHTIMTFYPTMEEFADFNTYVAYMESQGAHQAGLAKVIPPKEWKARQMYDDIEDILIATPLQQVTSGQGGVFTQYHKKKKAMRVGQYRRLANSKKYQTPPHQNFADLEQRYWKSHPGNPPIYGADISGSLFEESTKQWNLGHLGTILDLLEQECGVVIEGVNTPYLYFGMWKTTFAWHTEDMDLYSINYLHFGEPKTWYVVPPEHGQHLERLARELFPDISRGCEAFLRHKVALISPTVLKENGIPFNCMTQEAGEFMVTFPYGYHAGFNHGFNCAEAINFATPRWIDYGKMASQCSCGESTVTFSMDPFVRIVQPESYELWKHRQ
RECQ1 inh: blocks DNA unwinding by human RECQ1 | Potency, µM (titrated, usually from 57.3 µM), for inactives: at the highest dose activity, negative = inhibition, actives largely listed as inhibitors | 240,000 tested, 0.54% active | P46063 | RECQ1 DNA unwinding, red fluorescence kinetic read;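 note: plate controls were vehicle for no effect and no enzyme for full effect; nearly all actives have a fitted effect of over 30% in size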
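50 nM RECQ1T1 preincubated 15 min with compound in Tris pH 8.0 buffer with MgCl2, DTT, Tween-20 and 2.5 ug/ml poly(dI-dC); started with 200 nM TAMRA/BHQ-2 forked duplex and 2 mM ATP. Unwinding read as fluorescence (525/598 nm), two reads 2 h apart.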
BLM inh: Bloom syndrome helicase (human) inhibition; 350,000 tested, 0.2% active; recombinant BLM DNA unwinding, fluorescence dequenching; Potency, µM (highest dose often 56.1 µM), without a hit: at the top dose activity change, negative = inhibition, actives largely listed as inhibitors;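 note: plate controls were vehicle for no effect and no enzyme for full effect; nearly all actives have a fitted effect of over 35% in size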
APE1 inh: inhibitors of human APE1 endonuclease; P27695; recombinant APE1, TAMRA/BHQ-2 abasic DNA cleavage fluorescence; Potency, µM (highest dose often 65.8 µM), inactives show at the highest dose activity change, negative = inhibition, most hits filed as inhibitors; 350,000 tested, 0.35% active; AID 2517;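 note: plate controls were vehicle for no effect and reference inhibitor for full effect; nearly all actives have a fitted effect of over 55% in size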
Target sequence (P27695 whole entry, looked up): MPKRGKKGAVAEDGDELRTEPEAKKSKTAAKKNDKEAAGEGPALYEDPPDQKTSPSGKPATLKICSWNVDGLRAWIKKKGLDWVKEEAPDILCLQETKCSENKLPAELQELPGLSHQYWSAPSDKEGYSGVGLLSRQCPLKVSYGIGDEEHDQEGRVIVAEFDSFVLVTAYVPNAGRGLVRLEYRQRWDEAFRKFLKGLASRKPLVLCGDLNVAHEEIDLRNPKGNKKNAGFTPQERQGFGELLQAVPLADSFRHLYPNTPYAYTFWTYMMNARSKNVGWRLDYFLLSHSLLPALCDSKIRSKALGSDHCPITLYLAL
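Readout is kinetic fluorescence (ex 525, em 598 nm) from cleavage of 50 nM TAMRA/BHQ-2 THF abasic duplex by 0.75 nM APE1, compound added 15 min beforehand at RT.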
Starred values were filed as active, the others as inactive; ! = not confirmed by another sample; [ ] = dose if it differs, or a comment. Unless noted, calls come from the whole dose curve; as a rule, active = well fitted curve in the direction sought with a large enough effect; inconclusive = small, poorly fitted or top-dose-only effect, or another doubt; inactive = no such curve, though single readings can be large; an effect the other way counts as inactive or inconclusive. Unless noted, % is set by controls: 0 for no effect and ±100 for the full control effect; potency is the fitted concentration of half-maximal effect.

For CC#CCN1c2ccccc2[C@]23C[C@@H](C(=O)OC)N(C(=O)c4cccs4)C2=NC(C(=O)OC)=C(C(=O)OC)[C@H]13 the results were TDP1 block 8%[12.3 µM], KDM4E inh 9%[11.4 µM], RECQ1 inh 1%[11.5 µM], BLM inh 0%[12.4 µM] and APE1 inh -1%[12.4 µM].
COc1ccc(N=Nc2ccc(O)c3ncccc23)cc1 was read as TDP1 block -1%, KDM4E inh inconclusive, RECQ1 inh inactive, BLM inh 0% and APE1 inh -3%.
`CS(=O)(=O)C1=NN2C(=N)/C(=C\c3ccc(OC(=O)c4ccco4)cc3)C(=O)N=C2S1` gave TDP1 block 50µM*, BLM inh -15% and APE1 inh -39%.
CCc1ccc(N2CC(C(=O)N/N=C/c3cc([N+](=O)[O-])ccc3O)CC2=O)cc1 (centres undefined) was read as TDP1 block 10%, L3MBTL1 block inconclusive, KDM4E inh inconclusive, RECQ1 inh inactive, BLM inh -1% and APE1 inh -3%.
`Cc1cc(C(=O)COc2cccc3cccnc23)c(C)n1C` gave TDP1 block 11%, L3MBTL1 block 11µM*, KDM4E inh -28%, RECQ1 inh -18%, BLM inh 0% and APE1 inh -8%.
`CC1(C)S[C@@H]2[C@H](NC(=O)[C@H](N)c3ccccc3)C(=O)N2[C@H]1C(=O)O` gave TDP1 block 22µM*!, L3MBTL1 block -9%, KDM4E inh inconclusive, RECQ1 inh 20µM*!, BLM inh inconclusive and APE1 inh 10µM*!.
For CCCCNc1c2c3c(cccc3n(C)c1=O)C(=O)c1ccccc1-2 the results were L3MBTL1 block 94%, KDM4E inh -6%, RECQ1 inh 32µM*, BLM inh -13% and APE1 inh -3%.
`N[C@H](C(=O)N[C@@H]1C(=O)N2C(C(=O)O)=C(Cl)CS[C@@H]12)c1ccccc1` gave TDP1 block -13%[56.1 µM], KDM4E inh 14µM*!, RECQ1 inh 0%[25.9 µM], BLM inh 6%[21.4 µM] and APE1 inh -4%[21 µM].
Screening Fc1ccc(CSc2ccc(-c3ccco3)nn2)cc1 returned TDP1 block -3%, L3MBTL1 block 9%, KDM4E inh 4%, RECQ1 inh -7%, BLM inh -5% and APE1 inh 0%.
Screening Cc1ccc(Nc2nc3nonc3nc2Nc2cccc(C(F)(F)F)c2)cc1Cl returned TDP1 block 7% and BLM inh -12%.
COC(=O)C1=C[C@@H](C(=O)OC)C2C3=C(C(=O)[C@@]2(C)NC(=O)c2ccccc2)[C@H](c2ccccc2)[C@@H]2C(=O)N(c4ccccc4)C(=O)[C@@H]2[C@@H]3C1 (some centres undefined) was read as TDP1 block 6%, RECQ1 inh 10%, BLM inh 1% and APE1 inh -5%.
O=C(N/N=C/c1ccncc1)c1cc2ccccc2o1 was read as TDP1 block 5%, L3MBTL1 block 3%, KDM4E inh -15%, RECQ1 inh -1%, BLM inh 6% and APE1 inh 0%.
C=CC(C)(C)c1[nH]c2ccccc2c1C1=C(O)C(=O)C(c2c[nH]c3c(CC=C(C)C)cccc23)=C(O)C1=O was read as TDP1 block inconclusive, KDM4E inh 25µM*, RECQ1 inh 10µM*, BLM inh 6.3µM* and APE1 inh 20µM*.
Screening O=C(Nc1nc(-c2ccccn2)cs1)c1ccccc1-n1cnnn1 returned TDP1 block 5%, L3MBTL1 block 20µM*, KDM4E inh inconclusive, RECQ1 inh inactive, BLM inh -5% and APE1 inh 4%.
For O=C(NCCc1nc2ccccc2n1CCCOc1ccc2ccccc2c1)C1CCCCC1 the results were TDP1 block 0%.
For NC(=S)NN=Cc1ccc(-c2ccc(S(=O)(=O)Nc3ncccn3)cc2)o1 the results were TDP1 block 10µM*, L3MBTL1 block 28µM* and APE1 inh -28%.
COc1cccc(Nc2ccc(N3CCCCC3)cc2)c1OC was read as TDP1 block 14%, L3MBTL1 block 35µM* and APE1 inh -6%.
`CCOC(=O)c1ccc2c(c1)C1C=CCC1C(C(=O)OCC)N2` (centres undefined) gave L3MBTL1 block inconclusive, BLM inh -23% and APE1 inh 11%.
O=C(O)CCCNc1cc(N2CCC3(CC2)OCCO3)c2noc3c2c1C(=O)c1ccccc1-3 was read as TDP1 block 5%, L3MBTL1 block 10µM*, KDM4E inh inconclusive, RECQ1 inh -25%, BLM inh -25% and APE1 inh inconclusive.
`CCOC(=O)N1CCN(c2cc(NCCC(=O)O)c3c4c(onc24)-c2ccccc2C3=O)CC1` gave TDP1 block 12%, L3MBTL1 block 8.9µM*, KDM4E inh -23%, RECQ1 inh inconclusive, BLM inh -22% and APE1 inh inconclusive.
Screening Cc1c(C)c2cccnc2c2ncccc12 returned TDP1 block -1%, L3MBTL1 block 0.79µM* and APE1 inh -28%.
Screening N#Cc1c(N2CCCC2)nc(N)c2c(N)nc(N3CCCC3)cc12 returned TDP1 block 10%, L3MBTL1 block inconclusive, KDM4E inh inconclusive, RECQ1 inh inconclusive, BLM inh 2.8µM* and APE1 inh inconclusive.
For CCNc1ncc2nc(-c3ccccc3)c(=O)n(CCc3ccccc3)c2n1 the results were RECQ1 inh inactive, BLM inh -3% and APE1 inh 22%.
Screening COc1ccc(/C=N/N=C2/NC(=O)C(CC(=O)O)S2)cc1OCc1ccc(Cl)cc1Cl (centres undefined) returned TDP1 block 71µM*, L3MBTL1 block inconclusive, KDM4E inh -8%, RECQ1 inh 1%, BLM inh -8% and APE1 inh inconclusive.
`N[C@@H](C(=O)O)[C@@H](CC(=O)O)c1ccc(Cl)cc1` gave TDP1 block -4%, RECQ1 inh 9% and APE1 inh -3%.
Screening CC(c1ncncc1F)[C@](O)(Cn1cncn1)c1ccc(F)cc1F (some centres undefined) returned TDP1 block 2% and BLM inh -6%.
`Oc1ccc(CCNc2c3ccccc3nc3ccccc23)cc1O` gave L3MBTL1 block -13%[2.29 µM], BLM inh -4% and APE1 inh inconclusive.
O=C(CSc1nc2ccccc2c(=O)n1-c1ccccc1)NC(=O)CN1CCCC1=O was read as TDP1 block 22µM*, L3MBTL1 block inconclusive, KDM4E inh 5%, RECQ1 inh inactive, BLM inh -10% and APE1 inh inconclusive.
Screening FB(F)F returned TDP1 block 6%, RECQ1 inh 4% and APE1 inh -1%.
Screening CCCN1CNc2c(c(=O)[nH]c(=S)n2CCc2ccc(OC)cc2)C1 returned TDP1 block 0%.
Fc1ccc(-c2cc(C(F)(F)F)nc(NCc3ccccc3)n2)cc1 was read as TDP1 block 6% and BLM inh -4%.
